The record followed here is the supplement of paper PMC10037445.

The test system of experiment [1] is RAW-Dual. Kind of experiment: NF-kB SEAP reporter activity, fold change vs agonist alone; higher = enhanced NF-kB activity. The essentials: (§1)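 Supernatant from RAW-Dual macrophages was read after 20 hours for IRF by QuantiLuc luminescence and for NF-κB by QuantiBlue absorbance at 620 nm. The cells (50,000 cells/well in DMEM, 384-well plates, 37 °C, 5% CO2) had received 50 nL of library stock by pin tool and, 1 h later, a PRR agonist. Reporter activity is expressed relative to agonist-alone wells as fold change, and wells were flagged cytotoxic if IncuCyte confluency was under 70% of agonist controls in both mask sets.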

Experiment [2] concerns RAW-Dual. Briefly: NF-kB SEAP reporter activity, fold change vs agonist alone; cytotoxicity flag (confluency mask): not cytotoxic; higher = enhanced NF-kB activity. The essentials:
as §1

Experiment [3] relates to RAW-Dual. Kind of experiment: NF-kB SEAP reporter activity, fold change vs agonist alone; cytotoxicity flag (confluency mask): cytotoxic (confluency <70% of control); higher = enhanced NF-kB activity. The essentials: as §1
The mark [4] stands for this setting: agonist: ODN 1826 (TLR9) 0.5 ug/mL.
Setting [5] is: agonist: Pam2CSK4 (TLR2/6) 0.1 ug/mL.
Setting [6] is: agonist: Pam3CSK4 (TLR2/1) 0.1 ug/mL.
The mark [7] stands for this setting: library stock concentration (final ~1000-fold dilution): 10 mM, cytotoxicity flag (confluency mask): not cytotoxic, agonist: Imiquimod (TLR7) […].
Where [8] appears, read: library stock concentration (final ~1000-fold dilution): 10 mM, cytotoxicity flag (confluency mask): not cytotoxic, agonist: MPLA (TLR4) […].
Setting [9] is: library stock concentration (final ~1000-fold dilution): 10 mM, cytotoxicity flag (confluency mask): cytotoxic (confluency <70% of control), agonist: Imiquimod (TLR7) […].
Where [10] appears, read: library stock concentration (final ~1000-fold dilution): 10 mM, cytotoxicity flag (confluency mask): cytotoxic (confluency <70% of control), agonist: MPLA (TLR4) […].

The full ranking holds about 2,900 compounds; the median of “NF-kB SEAP reporter activity, fold change vs agonist alone” is about 0.99, and the highest 2% start at about 2.6. The sample holds the highest values, similar compounds and a random draw of the others, so the mix is not that of the screen.

For `C=C1c2cccc(O)c2C(=O)C2=C(O)C3(O)C(=O)C(C(N)=O)=C(O)C(N(C)C)C3C(O)C12.Cl` (stereo unspecified), the “NF-kB SEAP reporter activity” value in experiment [1] (library stock concentration (final ~1000-fold dilution): 10 mM water, cytotoxicity flag (confluency mask): not cytotoxic, agonist: Imiquimod (TLR7) […]) worked out at 0.915; in experiment [1] (library stock concentration (final ~1000-fold dilution): 10 mM water, cytotoxicity flag (confluency mask): not cytotoxic, agonist: MPLA (TLR4) […]), 1.08.
`C=C1c2cccc(O)c2C(=O)C2=C(O)C3(O)C(=O)C(C(N)=O)=C(O)C(N(C)C)C3C(O)C12.Cl` (stereo unspecified) (library stock concentration (final ~1000-fold dilution): 10 mM water): the “NF-kB SEAP reporter activity” value in experiment [2] (agonist: LPS (TLR4) 0.1 ug/mL) was 1.12; in experiment [2] (setting [4]), 1.14; in experiment [2] (setting [5]), 1.26; in experiment [2] (setting [6]), 1.05.
Consider `Fc1ccc2c(/C=C/c3nnn[nH]3)c[nH]c2c1`, for which the “NF-kB SEAP reporter activity” value was 0.885 in experiment [1] (setting [7]) and 1.05 in experiment [1] (setting [8]).
As to `Fc1ccc2c(/C=C/c3nnn[nH]3)c[nH]c2c1` (library stock concentration (final ~1000-fold dilution): 10 mM), the “NF-kB SEAP reporter activity” value in experiment [2] (agonist: LPS (TLR4) 0.1 ug/mL) stood at 1.11; in experiment [2] (setting [4]), 0.894; in experiment [2] (setting [5]), 0.966; in experiment [2] (setting [6]) it was 1.14.
On to `C/C1=C/CC[C@@]2(C)O[C@@H]2[C@H]2OC(=O)[C@H](CN(C)C)[C@@H]2CC1` (library stock concentration (final ~1000-fold dilution): 10 mM), for which the “NF-kB SEAP reporter activity” value in experiment [2] (agonist: LPS (TLR4) 0.1 ug/mL) stood at 0.302; in experiment [2] (setting [4]), 0.185; in experiment [2] (setting [5]), 0.197; in experiment [2] (setting [6]) it was 0.151.
In the case of `C/C1=C/CC[C@@]2(C)O[C@@H]2[C@H]2OC(=O)[C@H](CN(C)C)[C@@H]2CC1`, the “NF-kB SEAP reporter activity” value is 0.137 in experiment [1] (setting [7]) and 0.246 in experiment [1] (setting [8]).
As to `CN(C)c1ccc(C(=O)NCCCCCCC(=O)NO)cc1`, the “NF-kB SEAP reporter activity” value came to 2.83 in experiment [1] (setting [9]) and 2.64 in experiment [1] (setting [10]).
`CN(C)CCCNC(=O)c1ccc(-c2cc(O)c3ncccc3c2)cc1`: the “NF-kB SEAP reporter activity” value in experiment [1] (setting [7]) stood at 1.08; in experiment [1] (setting [8]) it was 1.
Regarding `CCN(CC)CCNC(=O)c1ccc(N)cc1.Cl` (library stock concentration (final ~1000-fold dilution): 10 mM), the “NF-kB SEAP reporter activity” value came out at 0.999 in experiment [2] (agonist: LPS (TLR4) 0.1 ug/mL), 1.02 in experiment [2] (setting [4]), 0.923 in experiment [2] (setting [5]) and 1.04 in experiment [2] (setting [6]).
Take `O=C(CCCCCCNC(=O)c1cnc(N(c2ccccc2)c2ccccc2)nc1)NO`: the “NF-kB SEAP reporter activity” value in experiment [1] (setting [9]) came to 1.12; in experiment [1] (setting [10]) it was 2.14.
For the compound `O=C(N/N=C/c1ccc(O)c(O)c1)c1cc2ccccc2cc1O`, the “NF-kB SEAP reporter activity” value is 0.605 in experiment [1] (setting [7]) and 0.843 in experiment [1] (setting [8]).
In the case of `CCOC(=O)NCCCC(=O)NCCc1ccccc1` (library stock concentration (final ~1000-fold dilution): 10 mM), the “NF-kB SEAP reporter activity” value in experiment [2] (agonist: LPS (TLR4) 0.1 ug/mL) is 1.31; in experiment [2] (setting [4]), 0.995; in experiment [2] (setting [5]) it was 1.17; in experiment [2] (setting [6]) it was 1.06.
Turning to `CCN(CC)CCNC(=O)c1ccc(N)cc1.Cl`, the “NF-kB SEAP reporter activity” value turned out to be 0.94 in experiment [1] (setting [7]) and 1.05 in experiment [1] (setting [8]).
Consider `CCOC(=O)NCCCC(=O)NCCc1ccccc1`, for which the results for the “NF-kB SEAP reporter activity” value in experiment [1] (setting [7]) and in experiment [1] (setting [8]) were 0.961 and 0.985, respectively.
With `O=C(CCCCCCC(=O)N/N=C/c1ccc(N(c2ccccc2)c2ccccc2)cc1)NO` (library stock concentration (final ~1000-fold dilution): 10 mM), the “NF-kB SEAP reporter activity” value in experiment [3] (agonist: LPS (TLR4) 0.1 ug/mL) came to 5.47; in experiment [3] (setting [4]) it was 2.71; in experiment [3] (setting [5]), 1.09; in experiment [3] (setting [6]), 1.61.
Regarding `O=C(NO)c1cccc(C(=O)NCCc2ccccc2)c1` (library stock concentration (final ~1000-fold dilution): 10 mM), the “NF-kB SEAP reporter activity” value in experiment [2] (agonist: LPS (TLR4) 0.1 ug/mL) was determined as 0.989; in experiment [2] (setting [4]), 1.12; in experiment [2] (setting [5]) it was 0.864; in experiment [2] (setting [6]) it was 0.709.
On to `O=C(CCCCCCNC(=O)c1cnc(N(c2ccccc2)c2ccccc2Cl)nc1)NO`, for which the results for the “NF-kB SEAP reporter activity” value in experiment [1] (setting [9]) and in experiment [1] (setting [10]) were 1.51 and 2.19, respectively.
As to `O=C(N/N=C/c1ccc(O)c(O)c1)c1cc2ccccc2cc1O` (library stock concentration (final ~1000-fold dilution): 10 mM), the “NF-kB SEAP reporter activity” value in experiment [2] (agonist: LPS (TLR4) 0.1 ug/mL) was determined as 0.616; in experiment [2] (setting [4]), 0.257; in experiment [2] (setting [5]) it was 0.16; in experiment [2] (setting [6]), 0.192.
Consider `O=C(NO)c1cccc(C(=O)NCCc2ccccc2)c1`, for which the “NF-kB SEAP reporter activity” value in experiment [1] (setting [7]) and in experiment [1] (setting [8]) was 1.05 in each case.
Take `CN(C)CCCNC(=O)c1ccc(-c2cc(O)c3ncccc3c2)cc1` (library stock concentration (final ~1000-fold dilution): 10 mM): the “NF-kB SEAP reporter activity” value was 0.881 in experiment [2] (agonist: LPS (TLR4) 0.1 ug/mL), 1.38 in experiment [2] (setting [4]), 1.13 in experiment [2] (setting [5]) and 1.34 in experiment [2] (setting [6]).
Regarding `CN(C)c1ccc(C(=O)NCCCCCCC(=O)NO)cc1` (library stock concentration (final ~1000-fold dilution): 10 mM), the “NF-kB SEAP reporter activity” value in experiment [3] (agonist: LPS (TLR4) 0.1 ug/mL) came out at 4.72; in experiment [3] (setting [4]), 2.78; in experiment [3] (setting [5]), 1.17; in experiment [3] (setting [6]), 2.01.
In the case of `O=C(CCCCCCNC(=O)c1cnc(N(c2ccccc2)c2ccccc2Cl)nc1)NO` (library stock concentration (final ~1000-fold dilution): 10 mM), the “NF-kB SEAP reporter activity” value in experiment [3] (agonist: LPS (TLR4) 0.1 ug/mL) came out at 4.23; in experiment [3] (setting [4]) it was 2.1; in experiment [3] (setting [5]), 0.586; in experiment [3] (setting [6]), 1.47.
The matching figures for `O=C(CCCCCCNC(=O)c1cnc(N(c2ccccc2)c2ccccc2)nc1)NO` (library stock concentration (final ~1000-fold dilution): 10 mM): 4.12, 1.3, 0.825 and 1.08.
Regarding `O=C(CCCCCCC(=O)N/N=C/c1ccc(N(c2ccccc2)c2ccccc2)cc1)NO`, the “NF-kB SEAP reporter activity” value stood at 1.77 in experiment [1] (setting [9]) and 2.3 in experiment [1] (setting [10]).
Regarding `CC(NCc1ccc(OCc2cccc(F)c2)cc1)C(N)=O.CS(=O)(=O)O` (stereo unspecified) (library stock concentration (final ~1000-fold dilution): 10 mM), the “NF-kB SEAP reporter activity” value stood at 1.08 in experiment [2] (agonist: LPS (TLR4) 0.1 ug/mL), 1.17 in experiment [2] (setting [4]), 0.813 in experiment [2] (setting [5]) and 1.1 in experiment [2] (setting [6]).
On to `CC(NCc1ccc(OCc2cccc(F)c2)cc1)C(N)=O.CS(=O)(=O)O` (stereo unspecified), for which the “NF-kB SEAP reporter activity” value in experiment [1] (setting [7]) worked out at 1.73; in experiment [1] (setting [8]), 1.07.
Regarding `CCc1cnn2c(NCc3ccc[n+]([O-])c3)cc(N3CCCCC3CCO)nc12` (stereo unspecified) (library stock concentration (final ~1000-fold dilution): 10 mM), the “NF-kB SEAP reporter activity” value is 0.193 in experiment [3] (agonist: LPS (TLR4) 0.1 ug/mL), 0.198 in experiment [3] (setting [4]), 0.0843 in experiment [3] (setting [5]) and 0.182 in experiment [3] (setting [6]).
`CCc1cnn2c(NCc3ccc[n+]([O-])c3)cc(N3CCCCC3CCO)nc12` (stereo unspecified): the entries for the “NF-kB SEAP reporter activity” value in experiment [1] (setting [9]) and in experiment [1] (setting [10]) were 0.308 and 0.225, respectively.
For `Cc1cn(-c2cc(NC(=O)c3ccc(C)c(Nc4nccc(-c5cccnc5)n4)c3)cc(C(F)(F)F)c2)cn1.Cl` (library stock concentration (final ~1000-fold dilution): 10 mM), the “NF-kB SEAP reporter activity” value in experiment [2] (agonist: LPS (TLR4) 0.1 ug/mL) came out at 2.23; in experiment [2] (setting [4]), 1.41; in experiment [2] (setting [5]) it was 0.403; in experiment [2] (setting [6]), 0.466.
As for `Cc1cn(-c2cc(NC(=O)c3ccc(C)c(Nc4nccc(-c5cccnc5)n4)c3)cc(C(F)(F)F)c2)cn1.Cl`, in experiment [1] (setting [8]), the “NF-kB SEAP reporter activity” value turned out to be 2.49.
In the case of `Nc1nc(NC2CC2)c2ncn(C3C=CC(CO)C3)c2n1` (stereo unspecified) (library stock concentration (final ~1000-fold dilution): 10 mM), the “NF-kB SEAP reporter activity” value in experiment [2] (agonist: LPS (TLR4) 0.1 ug/mL) is 1.05; in experiment [2] (setting [4]) it was 1.07; in experiment [2] (setting [5]) it was 1.35; in experiment [2] (setting [6]), 1.07.
For the compound `Nc1nc(NC2CC2)c2ncn(C3C=CC(CO)C3)c2n1` (stereo unspecified), the “NF-kB SEAP reporter activity” value in experiment [1] (setting [8]) came out at 1.16.
`CCN(CC)C(=O)C1(c2ccccc2)CC1CN.Cl` (stereo unspecified) (library stock concentration (final ~1000-fold dilution): 10 mM): the “NF-kB SEAP reporter activity” value in experiment [2] (agonist: LPS (TLR4) 0.1 ug/mL) is 0.999; in experiment [2] (setting [4]) it was 0.858; in experiment [2] (setting [5]) it was 0.856; in experiment [2] (setting [6]), 1.18.
As for `CCN(CC)C(=O)C1(c2ccccc2)CC1CN.Cl` (stereo unspecified), the “NF-kB SEAP reporter activity” value in experiment [1] (setting [7]) is 1.02; in experiment [1] (setting [8]), 1.1.
Take `CC(=O)O.NCc1ccc(S(N)(=O)=O)cc1` (library stock concentration (final ~1000-fold dilution): 10 mM): the “NF-kB SEAP reporter activity” value in experiment [2] (agonist: LPS (TLR4) 0.1 ug/mL) was determined as 1.04; in experiment [2] (setting [4]) it was 1.01; in experiment [2] (setting [5]), 0.927; in experiment [2] (setting [6]) it was 1.23.
In the case of `CC(=O)O.NCc1ccc(S(N)(=O)=O)cc1`, the “NF-kB SEAP reporter activity” value in experiment [1] (setting [7]) was determined as 1.17; in experiment [1] (setting [8]), 1.03.
